Our source for the Renilla luciferase signal values is the supplement of paper PMC9254222.

For this experiment, the system named is HEK293T (UBE3A T485A transfected, BAR Wnt reporter). The experiment can be described thus: Renilla luciferase signal (cell health) relative to plate median (fold (linear ratio)); higher = higher Renilla signal. Conditions: 24 h. The method, boiled down: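 HEK293T cells were grown in DMEM with 10% FBS at 37°C and 5% CO2, at 4500 cells/well in white 384-well plates. They were transfected with a BAR firefly luciferase Wnt reporter, TK-Renilla and an expression plasmid using Fugene 6. Four hours later, robots dosed the chemicals at 0.01–100 uM for 24 h, followed by Dual-Glo luciferase readout. Wnt activity (firefly/Renilla ratio) and cell health (raw Renilla) were median-centred per plate, averaged over four biological replicates.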

In all, about 1,100 compounds were measured (“Renilla luciferase signal (cell health) relative to plate median”: median about 0.97, highest 2% from about 1.6 on). The list comes from a sample in which the highest values are over-represented; it also holds similar structures and randomly drawn compounds.

As to `COc1ccc(-c2ccccc2)cc1NNC(=O)OC(C)C` [Bifenazate], the Renilla luciferase signal came out at 1.24 (concentration: 0.01 uM); 1.21 (concentration: 0.1 uM); 1.11 (concentration: 1 uM); 1.06 (concentration: 10 uM); 0.851 (concentration: 100 uM).

For the molecule `COC(=O)c1ccccc1N` [Methyl 2-aminobenzoate], the Renilla luciferase signal is, setting by setting: (concentration: 0.1 uM) 1.09; (concentration: 1 uM) 1.07; (concentration: 10 uM) 1.11; (concentration: 100 uM) 1.51.

In the case of `CCCCOC(=O)c1ccccc1C(=O)OCc1ccccc1` [Benzyl butyl phthalate], the Renilla luciferase signal (concentration: 0.1 uM) came to 1.05, the Renilla luciferase signal (concentration: 1 uM) amounted to 1.23, the Renilla luciferase signal (concentration: 10 uM) came out at 1.28 and the Renilla luciferase signal (concentration: 100 uM) is 1.04.

On to `Cc1ccc(N)cc1N` [2,4-Diaminotoluene], for which the Renilla luciferase signal runs as follows: (concentration: 0.1 uM) 1.12; (concentration: 1 uM) 1.22; (concentration: 10 uM) 1.09; (concentration: 100 uM) 1.45.

`Clc1ccc(C(Cl)(Cl)Cl)cc1` [4-Chlorobenzotrichloride]: the Renilla luciferase signal came to 0.548 (concentration: 0.1 uM), 0.799 (concentration: 1 uM), 0.652 (concentration: 10 uM) and 0.663 (concentration: 100 uM).

`CCOc1nc(F)cc2nc(S(=O)(=O)Nc3c(Cl)cccc3Cl)nn12` [Diclosulam]: the Renilla luciferase signal reads like this: (concentration: 0.01 uM) 0.684; (concentration: 0.1 uM) 0.741; (concentration: 1 uM) 1.03; (concentration: 10 uM) 0.878; (concentration: 100 uM) 0.911.

Take `COP(=S)(OC)SCN1C(=O)c2ccccc2C1=O` [Phosmet]: the Renilla luciferase signal (concentration: 0.1 uM) worked out at 0.82, the Renilla luciferase signal (concentration: 1 uM) was found to be 0.838, the Renilla luciferase signal (concentration: 10 uM) is 0.713 and the Renilla luciferase signal (concentration: 100 uM) was determined as 0.82.

With `O=C(Nc1ccccc1-c1ccc(Cl)cc1)c1cccnc1Cl` [Boscalid], the Renilla luciferase signal (concentration: 0.01 uM) was 0.775; the Renilla luciferase signal (concentration: 0.1 uM) was determined as 0.848; the Renilla luciferase signal (concentration: 1 uM) was found to be 0.903; the Renilla luciferase signal (concentration: 10 uM) was determined as 0.818; the Renilla luciferase signal (concentration: 100 uM) came to 1.24.

`CS(=O)(=O)c1cc(C(F)(F)F)ccc1C(=O)c1cnoc1C1CC1` [Isoxaflutole]: the Renilla luciferase signal is, setting by setting: (concentration: 0.01 uM) 0.938; (concentration: 0.1 uM) 0.74; (concentration: 1 uM) 0.954; (concentration: 10 uM) 0.778; (concentration: 100 uM) 2.79.

On to `CC(C)[C@H](C(=O)O[C@H](C#N)c1cccc(Oc2ccccc2)c1)c1ccc(Cl)cc1` [Esfenvalerate], for which the Renilla luciferase signal reads like this: (concentration: 0.01 uM) 0.932; (concentration: 0.1 uM) 0.969; (concentration: 1 uM) 0.846; (concentration: 10 uM) 0.908; (concentration: 100 uM) 0.397.

Take `FC(F)C(F)(F)OCC(Cn1cncn1)c1ccc(Cl)cc1Cl` (stereo not given) [Tetraconazole]: the Renilla luciferase signal was 1.01 (concentration: 0.01 uM); 1.09 (concentration: 0.1 uM); 0.957 (concentration: 1 uM); 0.997 (concentration: 10 uM); 0.0289 (concentration: 100 uM).

With `C[Si](Cn1cncn1)(c1ccc(F)cc1)c1ccc(F)cc1` [Flusilazole], the Renilla luciferase signal by setting is: (concentration: 0.01 uM) 1.03; (concentration: 0.1 uM) 1.08; (concentration: 1 uM) 1.03; (concentration: 10 uM) 0.986; (concentration: 100 uM) 0.258.

For the molecule `COCCOCCO` [Diethylene glycol monomethyl ether], the Renilla luciferase signal (concentration: 0.1 uM) was 1.01, the Renilla luciferase signal (concentration: 1 uM) was found to be 0.991, the Renilla luciferase signal (concentration: 10 uM) turned out to be 1.01 and the Renilla luciferase signal (concentration: 100 uM) amounted to 1.32.

Regarding `Cc1nc(N(C)C)nc(OC(=O)N(C)C)c1C` [Pirimicarb], the Renilla luciferase signal is, setting by setting: (concentration: 0.01 uM) 1.09; (concentration: 0.1 uM) 1.09; (concentration: 1 uM) 1.1; (concentration: 10 uM) 1.21; (concentration: 100 uM) 2.4.

In the case of `CCSC(=O)N1CCCCCC1` [Molinate], the Renilla luciferase signal came to 0.998 (concentration: 0.01 uM); 0.899 (concentration: 0.1 uM); 0.905 (concentration: 1 uM); 1.04 (concentration: 10 uM); 1.8 (concentration: 100 uM).

For `O=[N+]([O-])c1ccccc1` [Nitrobenzene], the Renilla luciferase signal (concentration: 0.1 uM) turned out to be 0.931, the Renilla luciferase signal (concentration: 1 uM) is 0.977, the Renilla luciferase signal (concentration: 10 uM) was found to be 0.817 and the Renilla luciferase signal (concentration: 100 uM) turned out to be 0.932.

In the case of `CC(O)CCO` (stereo not given) [1,3-Butanediol], the Renilla luciferase signal was 1.06 (concentration: 0.1 uM), 1.08 (concentration: 1 uM), 1.16 (concentration: 10 uM) and 1.47 (concentration: 100 uM).

In the case of `CNC(=O)Oc1cccc2c1OC(C)(C)C2` [Carbofuran], the Renilla luciferase signal was 1.05 (concentration: 0.1 uM), 1.01 (concentration: 1 uM), 0.953 (concentration: 10 uM) and 0.523 (concentration: 100 uM).

Take `O=C([O-])C(F)(F)C(F)(F)C(F)(F)C(F)(F)C(F)(F)C(F)(F)C(F)(F)F.[NH4+]` [PFOA, ammonium salt]: the Renilla luciferase signal is, setting by setting: (concentration: 0.1 uM) 0.839; (concentration: 1 uM) 0.971; (concentration: 10 uM) 0.797; (concentration: 100 uM) 0.224.

In the case of `NC1=NC(O)C2C3OC4(O)OC(C(O)C2(N1)C4O)C3(O)CO` (stereo not given) [Tetrodotoxin (TTX)], the Renilla luciferase signal is, setting by setting: (concentration: 0.01 uM) 1.02; (concentration: 0.1 uM) 0.976; (concentration: 1 uM) 0.904; (concentration: 10 uM) 1.03; (concentration: 100 uM) 2.57.
